Our source for the residual activity values is ChEMBL document CHEMBL2218924, “A broad activity screen in support of a chemogenomic map for kinase signalling research and drug discovery” (Biochem J, 2013).

Assay [1] has as its target Tyrosine-protein kinase SYK (Homo sapiens) (UniProt P43405). Particulars: at 10 µM.
Assay [2] addresses T1, Mitogen-activated protein kinase kinase kinase 7 (Homo sapiens) (UniProt O43318).
T1 sequence (whole entry): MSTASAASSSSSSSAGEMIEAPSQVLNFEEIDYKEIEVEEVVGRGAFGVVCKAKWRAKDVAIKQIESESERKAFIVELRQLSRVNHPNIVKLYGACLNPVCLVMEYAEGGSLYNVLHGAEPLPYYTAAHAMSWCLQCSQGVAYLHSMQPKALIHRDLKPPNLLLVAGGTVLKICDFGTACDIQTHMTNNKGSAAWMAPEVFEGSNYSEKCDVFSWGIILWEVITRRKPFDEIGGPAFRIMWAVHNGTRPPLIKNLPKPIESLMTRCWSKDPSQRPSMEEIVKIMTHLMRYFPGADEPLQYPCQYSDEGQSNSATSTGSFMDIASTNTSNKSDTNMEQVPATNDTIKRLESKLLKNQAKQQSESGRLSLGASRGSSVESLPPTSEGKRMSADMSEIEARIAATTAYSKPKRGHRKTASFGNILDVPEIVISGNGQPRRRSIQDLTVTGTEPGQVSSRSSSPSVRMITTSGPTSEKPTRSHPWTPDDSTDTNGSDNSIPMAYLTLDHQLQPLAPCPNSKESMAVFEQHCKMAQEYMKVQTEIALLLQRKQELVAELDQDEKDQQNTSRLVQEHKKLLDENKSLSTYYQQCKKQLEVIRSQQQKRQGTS
Particulars: at 1 µM.

The target of assay [3] is T1, Mitogen-activated protein kinase kinase kinase 7 (Homo sapiens). Particulars: at 10 µM.
For assay [4], the target named is T2, Serine/threonine-protein kinase TAO1 (Homo sapiens) (UniProt Q7L7X3).
T2 sequence (whole entry): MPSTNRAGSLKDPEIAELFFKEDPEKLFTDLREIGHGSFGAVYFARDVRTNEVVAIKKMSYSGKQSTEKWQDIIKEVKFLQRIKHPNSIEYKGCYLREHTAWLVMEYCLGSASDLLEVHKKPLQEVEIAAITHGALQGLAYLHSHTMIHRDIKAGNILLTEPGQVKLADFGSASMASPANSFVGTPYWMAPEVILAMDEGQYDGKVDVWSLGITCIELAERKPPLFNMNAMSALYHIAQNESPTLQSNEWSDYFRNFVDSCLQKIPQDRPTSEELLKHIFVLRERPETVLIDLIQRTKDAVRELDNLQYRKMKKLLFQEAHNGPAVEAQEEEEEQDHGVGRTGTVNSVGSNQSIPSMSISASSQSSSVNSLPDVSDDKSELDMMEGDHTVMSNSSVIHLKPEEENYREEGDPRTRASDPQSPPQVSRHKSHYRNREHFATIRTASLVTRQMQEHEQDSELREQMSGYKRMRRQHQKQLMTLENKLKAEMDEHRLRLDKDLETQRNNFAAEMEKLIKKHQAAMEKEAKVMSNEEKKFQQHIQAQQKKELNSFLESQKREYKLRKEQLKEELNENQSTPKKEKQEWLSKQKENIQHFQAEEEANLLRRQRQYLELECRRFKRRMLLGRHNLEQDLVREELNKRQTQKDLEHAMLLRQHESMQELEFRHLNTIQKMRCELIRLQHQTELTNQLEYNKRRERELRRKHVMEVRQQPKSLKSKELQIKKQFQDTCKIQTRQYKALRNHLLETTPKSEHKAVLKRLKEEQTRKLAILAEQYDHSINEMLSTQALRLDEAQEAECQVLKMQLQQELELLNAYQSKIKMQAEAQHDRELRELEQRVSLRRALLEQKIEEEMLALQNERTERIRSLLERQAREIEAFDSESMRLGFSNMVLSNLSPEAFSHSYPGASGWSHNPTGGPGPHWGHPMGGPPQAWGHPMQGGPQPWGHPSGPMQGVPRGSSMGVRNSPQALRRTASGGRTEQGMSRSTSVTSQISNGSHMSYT
Particulars: at 1 µM.

For assay [5], the target named is T2, Serine/threonine-protein kinase TAO1 (Homo sapiens). Particulars: at 10 µM.
The target of assay [6] is T3, Serine/threonine-protein kinase TAO3 (Homo sapiens) (UniProt Q9H2K8).
T3 sequence (whole entry): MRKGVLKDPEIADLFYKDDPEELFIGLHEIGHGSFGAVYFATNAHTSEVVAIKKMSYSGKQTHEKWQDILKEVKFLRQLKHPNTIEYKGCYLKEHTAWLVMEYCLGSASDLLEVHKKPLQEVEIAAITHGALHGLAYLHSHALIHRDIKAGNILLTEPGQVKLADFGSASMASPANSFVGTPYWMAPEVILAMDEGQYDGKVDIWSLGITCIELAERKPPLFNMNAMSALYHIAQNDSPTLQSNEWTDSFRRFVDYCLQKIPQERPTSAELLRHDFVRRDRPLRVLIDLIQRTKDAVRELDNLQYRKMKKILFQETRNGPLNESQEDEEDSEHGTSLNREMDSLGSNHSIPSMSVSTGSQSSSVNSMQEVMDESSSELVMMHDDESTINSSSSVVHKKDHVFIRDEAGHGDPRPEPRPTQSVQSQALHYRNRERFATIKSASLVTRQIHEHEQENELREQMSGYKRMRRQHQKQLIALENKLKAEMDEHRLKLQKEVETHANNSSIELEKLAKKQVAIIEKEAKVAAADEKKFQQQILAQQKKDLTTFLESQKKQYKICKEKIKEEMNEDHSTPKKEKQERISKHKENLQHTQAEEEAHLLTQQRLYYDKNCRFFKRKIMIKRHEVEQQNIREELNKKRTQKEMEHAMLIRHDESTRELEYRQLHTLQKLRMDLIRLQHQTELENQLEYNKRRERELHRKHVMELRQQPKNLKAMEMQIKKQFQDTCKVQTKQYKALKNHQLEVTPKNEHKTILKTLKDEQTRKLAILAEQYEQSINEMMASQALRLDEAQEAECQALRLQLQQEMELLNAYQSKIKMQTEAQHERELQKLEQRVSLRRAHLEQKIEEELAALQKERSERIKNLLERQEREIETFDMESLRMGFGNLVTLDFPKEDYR
Particulars: at 1 µM.

Assay [7] addresses T3, Serine/threonine-protein kinase TAO3 (Homo sapiens). Particulars: at 10 µM.
Assay [8] has as its target T4, Serine/threonine-protein kinase TBK1 (Homo sapiens) (UniProt Q9UHD2).
T4 sequence (whole entry): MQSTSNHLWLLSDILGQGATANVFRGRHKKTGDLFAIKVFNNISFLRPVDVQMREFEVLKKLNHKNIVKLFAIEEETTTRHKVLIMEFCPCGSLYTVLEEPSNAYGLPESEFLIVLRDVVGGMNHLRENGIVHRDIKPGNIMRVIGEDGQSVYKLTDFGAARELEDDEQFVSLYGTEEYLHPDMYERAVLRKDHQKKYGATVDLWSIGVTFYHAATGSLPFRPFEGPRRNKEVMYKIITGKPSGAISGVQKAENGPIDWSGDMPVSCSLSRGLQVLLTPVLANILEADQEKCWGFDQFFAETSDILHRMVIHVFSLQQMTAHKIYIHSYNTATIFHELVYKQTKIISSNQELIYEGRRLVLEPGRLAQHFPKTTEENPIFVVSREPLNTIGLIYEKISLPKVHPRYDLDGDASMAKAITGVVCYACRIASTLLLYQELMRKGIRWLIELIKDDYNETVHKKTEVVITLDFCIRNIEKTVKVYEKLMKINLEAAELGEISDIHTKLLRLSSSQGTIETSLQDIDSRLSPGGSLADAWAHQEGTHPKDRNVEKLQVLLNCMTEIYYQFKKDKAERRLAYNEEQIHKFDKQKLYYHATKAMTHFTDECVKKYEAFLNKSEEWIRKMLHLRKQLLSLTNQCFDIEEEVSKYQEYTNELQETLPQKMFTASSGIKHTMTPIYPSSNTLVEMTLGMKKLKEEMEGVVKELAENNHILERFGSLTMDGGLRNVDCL
Particulars: at 1 µM.

In assay [9] the target is T4, Serine/threonine-protein kinase TBK1 (Homo sapiens). Particulars: at 10 µM.
In assay [10] the target is Insulin receptor (Homo sapiens) (UniProt P06213). Particulars: at 1 µM.
Sequence of Insulin receptor (Homo sapiens) (P06213 28-758 limits assumed): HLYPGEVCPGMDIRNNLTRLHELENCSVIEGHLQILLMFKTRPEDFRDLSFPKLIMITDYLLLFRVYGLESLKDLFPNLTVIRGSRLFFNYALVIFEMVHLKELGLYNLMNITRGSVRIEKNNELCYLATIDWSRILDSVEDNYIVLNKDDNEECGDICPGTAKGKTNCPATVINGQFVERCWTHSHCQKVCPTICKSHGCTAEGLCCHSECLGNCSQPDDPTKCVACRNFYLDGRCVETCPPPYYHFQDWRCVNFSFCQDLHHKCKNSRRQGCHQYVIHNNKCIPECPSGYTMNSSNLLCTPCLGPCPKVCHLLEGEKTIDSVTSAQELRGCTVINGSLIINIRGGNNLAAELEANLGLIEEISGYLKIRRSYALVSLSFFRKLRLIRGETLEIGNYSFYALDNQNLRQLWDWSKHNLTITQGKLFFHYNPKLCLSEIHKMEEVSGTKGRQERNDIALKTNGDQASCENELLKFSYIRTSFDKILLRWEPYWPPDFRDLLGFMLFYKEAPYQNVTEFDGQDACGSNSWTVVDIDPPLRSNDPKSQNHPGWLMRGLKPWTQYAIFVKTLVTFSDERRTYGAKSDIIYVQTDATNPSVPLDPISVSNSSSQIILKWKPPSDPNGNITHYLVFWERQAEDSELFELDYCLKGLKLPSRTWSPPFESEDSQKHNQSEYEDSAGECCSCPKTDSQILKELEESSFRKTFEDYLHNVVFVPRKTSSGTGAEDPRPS
Sequence of Insulin receptor (Homo sapiens) (P06213 763-1382 limits assumed): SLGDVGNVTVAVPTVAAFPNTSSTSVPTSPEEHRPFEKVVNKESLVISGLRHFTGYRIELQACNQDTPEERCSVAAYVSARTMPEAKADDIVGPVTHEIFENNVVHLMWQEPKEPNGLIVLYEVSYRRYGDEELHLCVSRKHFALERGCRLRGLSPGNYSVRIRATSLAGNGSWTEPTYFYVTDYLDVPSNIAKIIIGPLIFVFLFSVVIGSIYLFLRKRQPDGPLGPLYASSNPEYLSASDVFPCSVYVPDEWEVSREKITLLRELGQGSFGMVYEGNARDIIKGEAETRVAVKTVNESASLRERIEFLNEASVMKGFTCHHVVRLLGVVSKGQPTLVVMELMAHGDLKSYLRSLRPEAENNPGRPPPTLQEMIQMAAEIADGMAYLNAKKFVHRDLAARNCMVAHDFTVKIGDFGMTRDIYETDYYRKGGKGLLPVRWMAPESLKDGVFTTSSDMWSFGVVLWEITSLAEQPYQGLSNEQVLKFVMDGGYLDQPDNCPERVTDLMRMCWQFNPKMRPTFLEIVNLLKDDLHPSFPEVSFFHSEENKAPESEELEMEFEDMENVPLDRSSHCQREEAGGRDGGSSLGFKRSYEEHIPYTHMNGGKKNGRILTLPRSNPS
The target in assay [11] is Insulin-like growth factor 1 receptor (Homo sapiens) (UniProt P08069). Particulars: at 1 µM.
Sequence of Insulin-like growth factor 1 receptor (Homo sapiens) (P08069 31-736 limits assumed): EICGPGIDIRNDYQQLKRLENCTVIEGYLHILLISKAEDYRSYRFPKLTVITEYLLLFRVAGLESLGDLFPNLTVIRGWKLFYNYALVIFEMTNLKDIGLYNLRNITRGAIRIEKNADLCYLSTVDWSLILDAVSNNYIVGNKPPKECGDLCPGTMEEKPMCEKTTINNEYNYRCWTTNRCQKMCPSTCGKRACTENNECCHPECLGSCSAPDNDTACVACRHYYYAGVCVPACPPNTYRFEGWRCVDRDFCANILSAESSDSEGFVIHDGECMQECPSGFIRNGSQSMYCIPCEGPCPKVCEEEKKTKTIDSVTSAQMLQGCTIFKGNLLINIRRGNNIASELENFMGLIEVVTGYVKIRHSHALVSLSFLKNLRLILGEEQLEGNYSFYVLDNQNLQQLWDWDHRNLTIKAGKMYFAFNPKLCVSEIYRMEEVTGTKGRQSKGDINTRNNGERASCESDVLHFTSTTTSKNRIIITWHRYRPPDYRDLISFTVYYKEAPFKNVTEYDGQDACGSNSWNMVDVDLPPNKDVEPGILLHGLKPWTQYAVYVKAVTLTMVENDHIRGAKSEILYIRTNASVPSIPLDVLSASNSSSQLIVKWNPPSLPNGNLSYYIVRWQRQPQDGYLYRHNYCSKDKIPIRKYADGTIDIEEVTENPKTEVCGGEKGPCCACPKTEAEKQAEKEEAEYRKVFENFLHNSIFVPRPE
Sequence of Insulin-like growth factor 1 receptor (Homo sapiens) (P08069 741-1367 limits assumed): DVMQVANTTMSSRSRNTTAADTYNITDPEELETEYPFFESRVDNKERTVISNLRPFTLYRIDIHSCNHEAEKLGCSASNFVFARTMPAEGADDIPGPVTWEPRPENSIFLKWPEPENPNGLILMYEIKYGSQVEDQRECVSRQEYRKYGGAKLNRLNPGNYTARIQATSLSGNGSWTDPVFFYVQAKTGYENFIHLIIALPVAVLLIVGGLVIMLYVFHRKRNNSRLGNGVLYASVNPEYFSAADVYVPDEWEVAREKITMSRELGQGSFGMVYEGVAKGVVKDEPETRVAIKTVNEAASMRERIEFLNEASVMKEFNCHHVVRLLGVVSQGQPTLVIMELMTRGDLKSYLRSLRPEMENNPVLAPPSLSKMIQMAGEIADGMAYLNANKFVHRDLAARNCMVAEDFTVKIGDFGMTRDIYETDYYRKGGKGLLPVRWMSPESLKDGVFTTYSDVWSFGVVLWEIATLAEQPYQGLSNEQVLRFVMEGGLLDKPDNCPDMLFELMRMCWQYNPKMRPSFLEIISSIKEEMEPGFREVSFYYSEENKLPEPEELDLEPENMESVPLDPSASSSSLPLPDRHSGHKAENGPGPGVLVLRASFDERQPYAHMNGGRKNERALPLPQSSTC
The target is the same in assay [12]. Particulars: at 10 µM.
In assay [13] the target is T5, Inhibitor of nuclear factor kappa-B kinase subunit alpha (Homo sapiens) (UniProt O15111).
T5 sequence (whole entry): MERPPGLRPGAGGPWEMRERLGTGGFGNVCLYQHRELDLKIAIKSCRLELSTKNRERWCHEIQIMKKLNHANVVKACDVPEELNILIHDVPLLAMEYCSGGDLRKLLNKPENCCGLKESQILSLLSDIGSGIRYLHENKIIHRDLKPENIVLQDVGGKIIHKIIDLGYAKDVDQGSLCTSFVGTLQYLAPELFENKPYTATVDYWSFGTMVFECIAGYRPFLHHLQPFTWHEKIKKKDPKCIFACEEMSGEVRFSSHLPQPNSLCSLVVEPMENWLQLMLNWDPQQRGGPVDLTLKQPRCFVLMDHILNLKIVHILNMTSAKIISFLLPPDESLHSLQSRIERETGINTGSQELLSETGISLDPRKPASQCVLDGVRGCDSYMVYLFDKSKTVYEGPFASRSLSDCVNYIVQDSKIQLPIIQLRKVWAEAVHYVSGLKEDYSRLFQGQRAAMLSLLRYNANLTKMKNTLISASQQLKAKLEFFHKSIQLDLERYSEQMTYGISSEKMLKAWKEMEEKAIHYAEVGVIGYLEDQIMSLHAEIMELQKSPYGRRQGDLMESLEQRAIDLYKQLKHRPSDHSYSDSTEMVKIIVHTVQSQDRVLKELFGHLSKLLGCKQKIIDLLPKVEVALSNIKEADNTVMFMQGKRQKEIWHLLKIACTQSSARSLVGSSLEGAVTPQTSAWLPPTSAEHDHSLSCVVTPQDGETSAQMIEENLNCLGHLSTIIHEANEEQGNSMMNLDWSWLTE
Particulars: at 10 µM.

Assay [14] concerns the target T6, Inhibitor of nuclear factor kappa-B kinase subunit beta (Homo sapiens) (UniProt O14920).
T6 sequence (whole entry): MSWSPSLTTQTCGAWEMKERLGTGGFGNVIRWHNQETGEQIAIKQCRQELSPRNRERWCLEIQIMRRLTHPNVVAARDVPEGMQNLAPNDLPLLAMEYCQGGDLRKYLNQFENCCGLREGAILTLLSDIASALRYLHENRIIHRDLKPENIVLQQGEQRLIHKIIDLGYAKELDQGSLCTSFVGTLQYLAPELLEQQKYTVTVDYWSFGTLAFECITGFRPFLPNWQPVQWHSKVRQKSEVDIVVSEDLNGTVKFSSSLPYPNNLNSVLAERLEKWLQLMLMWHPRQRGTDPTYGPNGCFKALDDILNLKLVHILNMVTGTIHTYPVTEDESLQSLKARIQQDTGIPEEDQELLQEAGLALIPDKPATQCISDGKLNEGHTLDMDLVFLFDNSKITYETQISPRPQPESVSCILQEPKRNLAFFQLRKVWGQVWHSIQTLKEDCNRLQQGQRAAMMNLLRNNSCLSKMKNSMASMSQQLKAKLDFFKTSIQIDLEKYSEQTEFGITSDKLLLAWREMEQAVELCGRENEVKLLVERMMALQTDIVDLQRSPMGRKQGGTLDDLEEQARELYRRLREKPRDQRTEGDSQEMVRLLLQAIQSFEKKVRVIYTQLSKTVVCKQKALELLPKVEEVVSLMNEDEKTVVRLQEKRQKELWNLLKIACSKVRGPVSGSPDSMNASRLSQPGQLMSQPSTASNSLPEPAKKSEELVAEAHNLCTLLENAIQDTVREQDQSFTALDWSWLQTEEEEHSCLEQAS
Particulars: at 1 µM.

The structures appear in SMILES notation.

On to `O=C1NC(=O)C(c2cn(CCCO)c3ncccc23)=C1c1cnccn1`, for which the residual activity turned out to be 96% in assay [1]; 94% in assay [2]; 81% in assay [3]; 86% in assay [4]; 69% in assay [5]; 83% in assay [6]. Also, the residual activity came out at 77% in assay [7], 92% in [8], 67% in assay [9] and 122% in assay [10].
With `CCN(CC)CCNC(=O)c1c(C)[nH]c(/C=C2\C(=O)Nc3ccc(Cl)cc32)c1C`, the residual activity is 33% in assay [1]; 4% in [2]; -3% in assay [3]; 71% in [4]; 18% in [5]; 79% in assay [6]. Further, the residual activity in [7] worked out at 24%; in [8], 15%; in assay [9], 1%; in assay [11] it was 30%; in assay [12], 3%; in assay [13] it was 65%. Moreover, the residual activity in assay [14] amounted to 98%; in assay [10], 32%.
